ATXN2 expr inh = Primary qHTS for Inhibitors of ATXN expression; HEK-293 ATXN2-luciferase reporter, luminescence, 24 h; Potency, µM (doses to about 57 µM), for the others: top-dose activity change, negative = inhibition, most hits filed as inhibitors; 0.72% of 360,000 active; note: % is set by controls: 0 for no effect and ±100 for the full control effect; nearly all actives have a fitted effect of over 55% in size
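ATXN2-luciferase reporter cells (luciferase flanked by upstream and downstream ATXN2 gene portions) were treated 24 h at 37 °C with compounds at up to 57 uM. SteadyGlo luminescence gave expression; GF-AFC fluorescence gave viability.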
HepG2 tox = qHTS for Inhibitors of TGF-b: Cytotox Counterscreen; HepG2 CAGA-GFP viability, ATP luminescence, 18 h; Potency, µM (series often up to 46.1 µM), for inactives: at the highest dose activity change, negative = cytotoxicity, most hits filed as cytotoxic; 0.76% of 410,000 active; AID 588856, 2011
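HepG2 CAGA-GFP cells (1000/well, DMEM with 1% FBS) received compound, then TGF-beta at 500 pg/mL final, and were incubated 18 hours at 37 degrees C. Viability was read by CellTiter-Glo luminescence. Media-only wells were set as complete cell-killing and DMSO as no toxicity.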
TGFb inhibitor = qHTS for Inhibitors of TGF-b. HepG2 CAGA-GFP TGF-b/SMAD3 reporter, GFP fluorescence, 18 h; TGF-beta stimulated, 500 pg/mL final. Potency, µM (series often up to 46.1 µM), for the others: at the top dose activity, negative = inhibition, usual class: inhibitors. 1.2% of 410,000 active; note: % is set by controls: 0 for no effect and ±100 for the full control effect; nearly all actives have a fitted effect of over 65% in size
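First, reporter cells (HEPG2 CAGA-GFP) rested 2 h at 37 degrees C. Next, compounds were pinned in and TGF-beta added to 500 pg/mL final. After 18 h, GFP was imaged per cell and summed per well.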
S2 tox = Viability Counterscreen for Primary qHTS for Inhibitors of ATXN expression; S2 cells (HEK-293 line with an ATXN2-luciferase reporter) viability, CellTiter-Fluor protease fluorescence, 24 h; Potency, µM (doses to about 56.7 µM), hits mostly cytotoxic; 0.49% of 400,000 active; note: nearly all actives have a fitted effect of over 40% in size
Anesthetic bind = qHTS Assay for Identification of Novel General Anesthetics; Ferritin light chain (Equus caballus), P02791; apoferritin/1-aminoanthracene competitive binding, fluorescence; Potency, µM (titrated, usually from 77.5 µM), inactives show top-dose activity change, negative = displacement, most hits filed as inhibitors; 0.074% of 350,000 active; AID 485281, 2010; note: % is set by controls: 0 for no effect and ±100 for the full control effect; nearly all actives have a fitted effect of over 20% in size
Target sequence (P02791 2-175 limits assumed): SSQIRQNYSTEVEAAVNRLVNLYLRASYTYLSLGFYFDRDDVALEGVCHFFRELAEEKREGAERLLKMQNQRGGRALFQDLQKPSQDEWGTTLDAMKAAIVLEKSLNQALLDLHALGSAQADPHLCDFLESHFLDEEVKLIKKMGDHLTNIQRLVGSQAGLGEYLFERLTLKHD
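Horse-spleen apoferritin (10 uM) was mixed with 50% saturated 1-aminoanthracene in PBS, exposed to compounds for 10 min at room temperature, and read for fluorescence (ex 380 nm, em 535 nm). Competitive displacement was fitted with a four-parameter Hill equation.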
An asterisk follows results filed as active; i = inactive; ? = inconclusive; . = no result given; ! = not active in a repeat; [ ] = remark or other dose. The list is not random: actives were taken first. Their share in the collection is about 2.4%. Calls come from the whole dose curve; as a rule, active = well fitted curve in the direction sought with a large enough effect; inconclusive = small, poorly fitted or top-dose-only effect, or another doubt; inactive = no such curve, though single readings can be large; an effect the other way counts as inactive or inconclusive. Potency is the fitted concentration of half-maximal effect.

SMILES	ATXN2 expr inh	HepG2 tox	TGFb inhibitor	S2 tox	Anesthetic bind
CC[C@H](C)[C@H](NC(=O)[C@H](Cc1ccc(O)cc1)NC(=O)[C@H](Cc1cnc[nH]1)NC(=O)[C@H](CCCNC(=N)N)NC(=O)[C@H](CC(C)C)NC(=O)[C@H](C)NC(=O)[C@H](CO)NC(=O)[C@H](Cc1ccc(O)cc1)NC(=O)[C@H](Cc1ccc(O)cc1)NC(=O)[C@H](CCCNC(=N)N)NC(=O)[C@H](C)NC(=O)[C@H](CCSC)NC(=O)[C@H](CC(=O)O)NC(=O)[C@H](CCC(=O)O)NC(=O)[C@H](C)NC(=O)[C@@H]1CCCN1C(=O)[C@H](C)NC(=O)[C@H](CC(=O)O)NC(=O)[C@H](CCC(=O)O)NC(=O)CNC(=O)[C@@H]1CCCN1C(=O)[C@H](CC(N)=O)NC(=O)[C@H](CC(=O)O)NC(=O)[C@@H]1CCCN1C(=O)[C@H](CCCCN)NC(=O)[C@H](CO)NC(=O)[C@@H]1CCCN1C(=O)[C@@H](N)Cc1ccc(O)cc1)C(=O)N[C@@H](CC(N)=O)C(=O)N[C@@H](CC(C)C)C(=O)N[C@@H](CC(C)C)C(=O)N[C@H](C(=O)N[C@@H](CCCNC(=N)N)C(=O)N1CCC[C@H]1C(=O)N[C@@H](CCCNC(=N)N)C(=O)N[C@@H](Cc1ccc(O)cc1)C(N)=O)[C@@H](C)O	.	.	.	.	-21.3%
O=C(CCN1C(=O)C2C3C=CC(C4CC34)C2C1=O)Oc1cccc2cccnc12 (stereo not given)	?	6.31µM*	5.01µM*	i	-22.7%
N#CCNC(=O)c1ccc(-c2ccnc(Nc3ccc(N4CCOCC4)cc3)n2)cc1	19.3µM*	.	.	.	.
O=C(Nc1ccccc1N1CCOCC1)c1ccc([N+](=O)[O-])s1	?	-90.3%	11.2µM*	?	.
CC(=O)[C@@]1(O)CC[C@H]2[C@@H]3C=C(Cl)C4=CC(=O)CC[C@]4(C)[C@H]3CC[C@@]21C	.	.	.	i	.
O=c1cc2oc3cc(O)c(O)cc3c(-c3ccccc3[N+](=O)[O-])c-2cc1O	.	-15.2%	-24.4%	15.8µM*	229.7%
CN(C)CCNc1ncnc2c1sc1nc(-c3ccccc3)c3c(c12)CCCC3	31.6µM*	14.1µM*	?	.	-16.0%
COc1cc(O)ccc1-c1nc2ccc(Br)cn2c1Nc1ccccc1C	.	15.8µM*	?	.	-9.6%
CCc1cc2c3c([nH]c2cc1S(=O)(=O)NCCCOC)CC(C)(C)CC3=O	.	-13.5%	6.9%	i	-5.5%
c1ccc(-c2nc(-c3ccccn3)no2)cc1	4.47µM*	10µM*	2.9%	i	-11.6%
COc1cccc(/C=N/NC(=O)N/N=C/c2cccc(OC)c2O)c1O	?	-11.0%	-9.6%	i	?
COc1cc(/C=C2\SC(=S)N(C(Cc3ccccc3)C(=O)O)C2=O)ccc1O (stereo not given)	.	1.2%	-8.2%	12.6µM*	0.2%
COc1cc(OC)c2c(-c3ccccc3)cc(=O)oc2c1C(CCN1CCCC1)c1ccc2c(c1)OCO2 (stereo not given)	0.0%	-7.9%	?	?	?
CCCCNC(=O)[C@@H]1CC=C[C@@H]2CCN(C3CCCCC3)C(=O)[C@@H]21	.	-35.7%	-28.0%	.	.
CCCCNc1ccc(/C=C2\C=Cc3ccccc32)cc1	.	-28.0%	-27.7%	.	.
COC(=O)c1c(OCC2CCCN(C)C2)cc(=O)n2c1CCN(Cc1ccc(OC)c(O)c1)CC2 (stereo not given)	.	.	.	i	.
COc1ccc(C(=O)c2ccc(N3CCOCC3)c([N+](=O)[O-])c2)cc1	-31.6%	-12.9%	-7.6%	?	-6.0%
O=C(/C=C/c1ccc(O)c(O)c1)c1ccccc1O	85.4%	-29.5%	-26.0%	?	?
C=C1CCC2C(C)(C)[C@H](O)CC[C@@]2(C)[C@@H]1COc1cc(=O)oc2ccccc12 (stereo not given in full)	?	-86.8%	?	?	-23.6%
Cc1ccc(-n2cc(CNC(C)c3cnn(C)c3C)c(-c3ccc(F)cc3)n2)cc1 (stereo not given)	.	-72.7%	12.6µM*	?	-8.6%
Cc1ccccc1C1(CC(=O)N2CC3CC4CC(C3)CC2C4)CC(=O)N(Cc2cccnc2)C1=O (stereo not given)	.	.	.	i	.
Cc1nc2ccn(Cc3ccco3)c(=O)c2cc1C(=O)N1CCN(c2ccccc2F)CC1	.	-32.8%	?	.	2.6%
CCOc1ccc(CNC(=O)c2ccc(Sc3ccc(Cl)cc3)c(NC(C)=O)c2)cc1	?	-19.0%	?	i	68.2%
Cc1[nH]c2ccccc2c1/C=N/NC(N)=S	-0.7%	-14.7%	-12.3%	i	-1.7%
c1ccc(-c2ccc(-c3nc(-c4ccccn4)no3)cc2)cc1	?	7.08µM*	-6.2%	i	?
SMILES	ATXN2 expr inh	HepG2 tox	TGFb inhibitor	S2 tox	Anesthetic bind
Cn1c(=O)[nH]c(=O)c2[nH]c(N(Cc3ccccc3)Cc3ccccc3)nc21	?	12.6µM*	11.2µM*	?	-19.9%
Cc1occc1C(=O)Nc1cccc(-c2nc(CNC(=O)c3ccc(N4CCCCC4)cc3)c(C)o2)c1	.	.	.	i	.
CC[C@@]1(O)C(=O)OCc2c1cc1n(c2=O)Cc2c-1nc1ccccc1c2/C=N/OC(C)(C)C	0.0005µM*	.	.	i	.
Cc1ccc2c(C(=O)CNc3nccs3)c[nH]c2c1	.	-27.1%	1.2%	.	.
CC(C)CCC(CCNCc1ccccn1)c1ccc2c(c1)OCO2 (stereo not given)	.	15.8µM*	?	?	-17.2%
CN1/C(=C\C=C2/SC(=S)NC2=O)C(C)(C)c2ccccc21	.	-40.0%	35.2%	28.2µM*	?
C#CCC(Cc1cnc2nc(N)nc(N)c2n1)c1ccc(C(=O)N[C@@H](CCC(=O)O)C(=O)O)cc1 (stereo not given in full)	0.544µM*	.	.	?	.
CC(C)(C)c1ccc(Cn2c(Cc3ccccc3)nc3ccccc32)cc1	?	15.8µM*	14.1µM*	?	78.1%
CCCN(C(=O)c1nn(-c2ccc(OC)cc2)c(=O)c2c1c1ccccc1n2C)c1ccc(CC)cc1	3.9%	4.4%	1.9%	i	0.0%
Cc1ccc(C(=O)n2c(N)nc3ccccc32)cc1	2.82µM*	-37.1%	-7.7%	i	-6.2%
Cc1ccccc1CN1C(=O)C(O)(CC(=O)c2cccc(Br)c2)c2ccccc21 (stereo not given)	.	12.6µM*	12.6µM*	.	?
Cc1c(-c2ccc(O)cc2)n(Cc2ccc(OCCN3CCCCCC3)cc2)c2ccc(O)cc12	17.8µM*!	.	.	15.8µM*!	.
CC(C)OC(=O)c1cccc(C(=O)Oc2ccccc2)n1	0.9%	19.1%	0.4%	i	-15.7%
CC(=O)Nc1ccc(NC(=O)c2nc(S(=O)(=O)Cc3ccccc3)ncc2Cl)cc1	.	-107.6%	?	?	-9.2%
CC(OC(=O)c1ccncc1)C(=O)Nc1cccc([N+](=O)[O-])c1 (stereo not given)	-22.3%	-1.0%	-1.3%	i	-2.6%
N#C/C(=C(/O)CN1CCN(c2ccccc2F)CC1)c1nc(-c2ccc(Cl)cc2)cs1	?	-44.2%	7.94µM*	i	-5.3%
Cc1ccc(/C=C/C(=O)c2ccccc(=O)c2O)c(C)c1	?	-58.4%	12.6µM*	?	?
CCCCn1c(SCC(=O)NC2CC2)nc2cc(C(=O)OC)ccc2c1=O	.	-3.9%	-8.2%	?	.
CCN1C(=O)C(=Cc2cccc(OC)c2Oc2ccc([N+](=O)[O-])cc2[N+](=O)[O-])SC1=S	22.4µM*	-13.8%	0.0%	12.6µM*	5.4%
CC(=O)Nc1ccc(/C=C/c2ccnc3ccccc23)cc1	.	-24.5%	18.5%	.	.
NC(=S)N=Nc1c(O)[nH]c2ccccc12	-14.0%	24.6%	-1.8%	i	-17.5%
O=C(c1ccoc1)N1CCN(c2cc(-c3ccco3)nc3cc(-c4ccccc4)nn23)CC1	25.1µM*	-12.6%	?	?	.
COC(=O)c1cc(Cl)ccc1NS(=O)(=O)C(F)(F)F	10.7%	.	.	i	.
CCOC(=O)c1cc(C#N)c(SC(C(=O)N2CCCCC2)c2ccccc2)nc1C (stereo not given)	.	-7.1%	-8.8%	.	.
